# Screening results deposited in PubChem BioAssay by National Center for Advancing Translational Sciences (NCATS).
# ERK EGF inh: blocks ERK signaling stimulated by EGF | HEK293-V1b, EGF-stimulated phospho-ERK AlphaScreen | Potency, µM (highest dose often 11.5 µM), without a hit: at the highest dose activity change, negative = inhibition, hits mostly inhibitors | 130,000 compounds, 0.41% hits;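 further: plate controls were stimulated vehicle wells for no effect and unstimulated vehicle basal for full effect; nearly all actives have a fitted effect of over 55% in size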
#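 HEK293 cells stably expressing V1b receptor, serum-reduced (1% FBS) overnight, got compound for 30 min at 37C, then 25 nM EGF for 5 min. Lysate phospho-ERK read by AlphaScreen SureFire; AC50 from Hill fits.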
# HttQ103 aggreg: mutant huntingtin aggregation inhibition; PC12 HttQ103-GFP aggregates, Acumen cytometry, 40 h; Potency, µM (top dose mostly 46.1 µM), inactives show top-dose activity change, negative = inhibition, actives largely listed as inhibitors; 220,000 compounds, 1.1% hits; AID 1688; further: on the % scale 0 is the no-effect control and ±100 the full control effect; nearly all actives have a fitted effect of over 60% in size
#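 Inducible Q103 Huntingtin exon 1–GFP PC12 line, 1500 cells/well in phenol red free DMEM with 5% equine and 5% calf serum. Tebufenozide 100 nM induced expression; compounds titrated; aggregates quantified by cytometry.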
# HTT ATP protect: protects HTT-Q103 PC12 cells, measured by ATP; 230,000 compounds, 0.14% hits; PC12 HTT-Q103 induced, cytoprotection, ATP luminescence, 40 h; Potency, µM (series often up to 56.4 µM), for inactives: cytoprotection (ATP increase), hits mostly activators; AID 1471; further: % of control where 0% means no effect; nearly all actives have a fitted effect of over 45% in size
#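 Stable PC12 Q103-GFP cells in serum-supplemented, phenol red-free DMEM; induction by tebufenozide at 100 nM final; compound dose series; cell viability quantified luminescently from ATP.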
# An asterisk follows results filed as active; ? = inconclusive; . = no result given; ! = not confirmed by another sample; [ ] = remark or other dose. Rows were chosen to be rich in hits. Some 1.4% of all compounds tested hit in one or more screens of this group. The call rests on the fitted dose curve; in most records, active means well fitted curve in the direction sought with a large enough effect; inconclusive means small, poorly fitted or top-dose-only effect, or another doubt; inactive means no such curve, though single readings can be large; an effect the other way counts as inactive or inconclusive. Potency means the concentration at half of the fitted maximal effect.
SMILES,ERK EGF inh,HttQ103 aggreg,HTT ATP protect
O=C1NN(c2ccccc2)C(=O)/C1=C/c1ccc(Sc2ccc(Cl)cc2)o1,28µM*,4%[9.22 µM],-1%[10 µM]
CNc1ncnc2c1ncn2[C@H]1C[C@@H](OP(=O)(O)O)[C@H](COP(=O)(O)O)O1,.,.,9%[1.9 µM]
Cc1cccc(C)c1NC(=O)[C@H](C)N,1%[25.7 µM],18%[20.6 µM],-7%[40.3 µM]
ClC(=Nc1cccc2ccccc12)N(c1ccccc1)c1ccccc1,.,.,-13%[10 µM]
CC(C)(CN)SCc1ccccc1,.,.,-1%[10 µM]
N=c1c2c(ncn1CCCO)Oc1c(ccc3ccccc13)C2c1ccccc1 (configuration not stated),-11%[57.5 µM],13%[9.22 µM],-19%[10 µM]
Cc1cc(C)nc(-n2ncc(C#N)c2N)n1,1%[57.5 µM],6%[9.22 µM],21%[10 µM]
CN1CCN(c2ccccc2NC(=O)Cc2cn(C)c3ccccc23)CC1,.,25µM*,-54%
CCCCCc1ccc(S(=O)(=O)NCCc2ccncc2)cc1,.,11µM*,-8%
COc1ccc(-n2c(-c3ccccc3)nnc2-c2ccc(Cl)cc2)cc1,.,13%,4%
COC(=O)c1cn(NC(=O)c2cnccn2)c(=O)c2ccccc12,.,8.9µM*,-44%
CC[n+]1c(/C=C/c2ccc(N(C)C)cc2)ccc2ccccc21,3%,?,.
CC(C)(C)N1C(=O)[C@H]2[C@H]3[C@H](O)[C@H](O)C/C(=N/NC(=O)OCc4ccccc4)[C@H]3CC[C@@H]2C1=O,.,.,-24%[10 µM]
CCCCC[C@H](O)/C=C/[C@H]1[C@H](O)CC(=O)[C@@H]1C/C=C\CCCC(=O)O,?,2%,?
CCSc1oc(-c2ccco2)nc1S(=O)(=O)c1ccc(F)cc1,.,2%,0%[1.9 µM]
O=C(O)C1CCCN1C(=O)Nc1ccccc1 (configuration not stated),.,1.1µM*,1%[0.074 µM]
O=C(NCCc1ccccc1)C1CCN(S(=O)(=O)c2ccc(-n3cnnn3)cc2)CC1,.,2.8µM*,-2%
Cc1nc([N+](=O)[O-])c(Br)n1CC(=O)c1cccc([N+](=O)[O-])c1,34%,?,-60%[10 µM]
CCCCC[C@H](O)/C=C/C=C/C/C=C\CCCC(=O)O,-16%,.,-25%
CC(C)(C)n1nnnc1C(c1cccs1)N(Cc1ccc(Cl)cc1)CC1CCCO1 (configuration not stated),.,14µM*,-47%
CCN(Cc1ccncc1)Cc1nc(Cc2ccccc2Cl)no1,21%[57.5 µM],18µM*,-12%
NC(=O)C1c2ccccc2CCc2ccccc21,.,34%,?
CSc1ncccc1C(=O)N1CCCC(C(=O)c2ccc3ccccc3c2)C1 (configuration not stated),3%,34%[9.22 µM],35%[10 µM]
Cc1ccc(CNC(=O)[C@H](C)[C@@H]2C[C@@]2(C)[C@@H](NC(=O)OCc2ccccc2)c2ccccc2)o1,8%,.,-2%
NNC(=O)c1cc2c(ccc3ccccc32)o1,-9%,15%[9.22 µM],-25%
SMILES,ERK EGF inh,HttQ103 aggreg,HTT ATP protect
Cc1cc(C)nc(SCc2ccc([N+](=O)[O-])cc2)n1,6%,0%[9.22 µM],17%[10 µM]
CC1=C(/C=C/C(C)=C/C=C/C(C)=C/CO)C(C)(C)CCC1,-11%,-5%,10µM*!
Cc1ccc(C2=Nc3ccccc3S[C@@H](c3cccc([N+](=O)[O-])c3)C2)cc1,.,.,19%[10 µM]
CC(C)(C)c1ccccc1OCCOCCNCc1ccccc1,?,18µM*,21%[10 µM]
Cc1ccc(-c2csc(N/N=C/c3ccco3)n2)c(C)c1,6%,5%,12%[10 µM]
O=C(O)[C@@H](O)[C@@H](O)[C@H](O)[C@H](O)CO,.,5%,?
CC1=C[N+](=O)c2ccccc2[N+]1=O,.,.,5%[10 µM]
CCc1ccccc1N1CCN(S(=O)(=O)c2ccc(F)c(C)c2)CC1,.,-30%,-3%
COc1ccc(Nc2ncnc3c2cnn3Cc2ccccc2)cc1,.,-26%,-8%[10 µM]
COc1ccccc1CNc1ccnc(-c2ccccc2C(F)(F)F)n1,26%,.,-3%
COc1cccc(C(=O)Nc2cccc(NC(C)=O)c2)c1,.,-4%,-16%
CN(C)c1ccc(-c2cncnc2Nc2ccc(F)cc2)cc1,.,.,-206%
COc1ccc(CCC(C)Nc2ccc(F)cc2)cc1 (configuration not stated),?,-9%,-6%
CCOc1ccccc1CNS(=O)(=O)c1ccc2c(c1)oc(=O)n2C,.,-15%,-14%
Cc1nc([N+](=O)[O-])c(Br)n1CC(=O)c1ccc(F)cc1,-3%,28µM*,-248%
C=CCn1c(=S)[nH]c2scc(-c3ccc(C)o3)c2c1=O,2%,22µM*,-5%[10 µM]
Cc1ccc(Nc2nc3nonc3[nH]c2=O)cc1Cl,0%,22µM*,-122%
CCSc1nnc(NC(=O)CSc2nc3c(c(=O)n2C)SC(C)C3)s1 (configuration not stated),.,-25%,11%[1.9 µM]
COc1cccc(C(=O)Nc2cccc(C(=O)NCC(C)C)c2)c1,-2%,3.2µM*,-5%[10 µM]
COc1ccccc1CNc1ccnc(-c2cccnc2)n1,.,.,5%
COc1ccc(S(=O)(=O)Cc2ccc(C(=O)N3CCN(c4cc(Cl)ccc4C)CC3)o2)cc1,.,18µM*,27%
N#C/C(=C/c1ccc(Sc2nc3ccccc3[nH]2)o1)c1ccccc1F,.,11µM*,-34%
O=C(c1csnn1)N1CCC2(CCCN(c3ccccc3)C2)CC1,-5%,.,-30%
Cc1ccc(Cc2cnc(N3C(=N)SC(C)C3=O)s2)cc1 (configuration not stated),-4%,-19%,-74%
CO[C@H]1COC(=O)C/C=C\[C@H](C)[C@@H](OC)COC(=O)C/C=C\[C@@H]1C,.,.,16%[10 µM]
SMILES,ERK EGF inh,HttQ103 aggreg,HTT ATP protect
CCCn1c2c(c(O)c(C(=O)NC)c1=O)CCCC2,4%,-24%,-19%[0.074 µM]
C[N+]1=C(/C=C/Nc2ccccc2Cl)C(C)(C)c2ccccc21,1%,13µM*,12%[10 µM]
Cc1cc(C(=O)CSc2nnc(-c3ccccc3)n2Cc2ccc3c(c2)OCO3)c(C)n1C,.,10%,-23%[0.074 µM]
O=C1CSc2ccc(C(=O)Nc3cccc(S(=O)(=O)Nc4ccc(Br)cc4)c3)cc2N1,?,7.9µM*,38%[10 µM]
COCCn1c(C(=O)N2CCCC2)cc2c1C[C@H]1CN(C(=O)c3ccccc3)[C@@](Cc3ccc(OC)cc3)(C(=O)OC)[C@@H]21,0%,.,?
COC(=O)C[C@@H]1O[C@H]1[C@H](C)[C@@H](OC)C(C)C,.,.,-6%[10 µM]
CCC(=O)NC(c1ccco1)c1cc(Cl)c2cccnc2c1O (configuration not stated),8%,-35%[9.22 µM],-66%[10 µM]
CC(C)c1cccc2nc3c(c(C(C)(C)C)c12)Cn1c-3cccc1=O,13%,.,16%
COc1ccc(O)c(C(=O)/C=C/c2cc3ccccc3o2)c1,25µM*,.,.
CC(=O)NC(c1ccccc1)c1cc([N+](=O)[O-])c2cccnc2c1O (configuration not stated),9%,2.8µM*,-42%[10 µM]
